The record followed here is PubChem BioAssay (Tox21).

Inconclusive results are not listed. A number with no mark means an inactive call. Activity calls are given as the source filed them. Unless noted, calls follow the shape of the dose curve; as a rule, active = well fitted curve in the direction sought with a large enough effect in the repeat runs; inconclusive = weak or mixed curves; inactive = no such curve, though single readings can be large; an effect the other way counts as inactive or inconclusive. Positions of bridges follow the written chain, without caps; N, C: chain ends. Non-standard residues stand in square brackets, D forms with d. Residues, ends and D or L forms follow the SMILES beside them. *: point of attachment. X2 = CC[C@H](C)CCCCC(=O)*; Orn = NCCC[C@H](N)C(=O)O; Dab = NCC[C@H](N)C(=O)O; Mpa = O=C(O)CCS

Assay [1] concerns the target Aryl hydrocarbon receptor (Homo sapiens) (UniProt P35869). The assay is described as follows: qHTS assay to identify small molecule that activate the aryl hydrocarbon receptor (AhR) signaling pathway (AID 743085). Also: nearly all actives have a fitted effect of over 15% in size. Also: potency is read from the fitted curve at half-maximal effect.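 As to activation: HG2L7.5c1 human HepG2 liver cells with stably integrated DRE-driven firefly reporter; series mostly up to about 70 µM.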 Summed up: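 Steps: seed HepG2-AhR-luc cells; allow 5 h at 37C; pin-transfer test compound or vehicle; incubate 24 h at 37C; add viability dye (30 min, 37C) and read fluorescence; add luciferase substrate (30 min, RT) and read luminescence.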
(Quantitative high-throughput screening tests each substance at several concentrations.)

Assay [2] deals with Peroxisome proliferator-activated receptor gamma (Homo sapiens) (UniProt P37231). The assay can be described thus: qHTS assay to identify small molecule agonists of the peroxisome proliferator-activated receptor gamma (PPARg) signaling pathway (AID 743094; active = well fitted activation curve with a large enough effect in the signal ratio in the repeat runs, not every such curve was filed as active; the % refers to the signal ratio). A digest of the protocol:
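GeneBLAzer PPARg UAS-bla HEK293H cells carrying a stably integrated beta-lactamase reporter were pre-incubated 5 h at 37C, then exposed to compounds in DMSO for 17 h at 37C; LiveBLAzer B/G FRET substrate was added for 1 h at room temperature and fluorescence read.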

Assay [3] can be described thus: qHTS assay to identify small molecule phospholipidosis (PLD) inducers (AID 1259344; active = well fitted curve in the direction sought with a large enough effect; an effect the other way counts as inactive or inconclusive; also: potency is read from the fitted curve at half-maximal effect). A digest of the protocol:
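HepG2 cells, 900/well, treated with compound plus LipidTOX Red for 24 h at 37 C; amiodarone positive and DMSO negative controls. Fixed with paraformaldehyde/Hoechst, then high-content imaging scored LipidTOX pit count and integrated intensity per well and per cell.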

Assay [4] has as its target Nuclear receptor subfamily 1 group I member 2 (Rattus norvegicus) (UniProt Q9R1A7). The assay can be described thus: Rat pregnane X receptor (rPXR) activation by small molecules, qHTS assay (AID 1346983). Also: nearly all actives have a fitted effect of over 20% in size. Also: potency is read from the fitted curve at half-maximal effect. To be noted: rPXR luciferase reporter cells, One-Glo luminescence, 24 h; max activation: active compounds read high. A digest of the protocol:
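Cell-based rPXR activation assay: rPXR cells, 2,000 per well, rested 5hr at 37 C, then exposed to compounds in DMSO for 24 hr at 37 C. Luciferase activity read by One-Glo luminescence after 30 min at room temperature.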

Assay [5] can be described thus: qHTS assay to identify small molecule that activate the aryl hydrocarbon receptor (AhR) signaling pathway - cell viability counter screen (AID 743086). Also: nearly all actives have a fitted effect of over 45% in size. Also: potency is read from the fitted curve at half-maximal effect. Summed up:
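HepG2-AhR-luc (HG2L7.5c1) cells, 4000/well, treated 24 h at 37 C with compound; viability measured as CellTiter-Fluor fluorescence after 30 min in the same wells as the luciferase read.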

For assay [6], the target named is Nuclear receptor subfamily 1 group I member 2 (Homo sapiens) (UniProt O75469). The assay can be described thus: Human pregnane X receptor (PXR) activation by small molecules, qHTS assay (AID 1346985). Also: nearly all actives have a fitted effect of over 40% in size. Also: potency is read from the fitted curve at half-maximal effect. A digest of the protocol: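 DPX-2 cells (HepG2 co-transfected with a PXR response element and a CYP3A4-promoter luciferase construct) were seeded at 2,000 per well, rested 5 hr at 37C, then exposed to DMSO-dissolved compounds for 24 hr. Activation was read as luciferase luminescence.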

Assay [7] is described as follows: qHTS assay to identify aromatase inhibitors - cell viability counter screen (AID 743084).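 Also: cells stimulated with testosterone during compound exposure; nearly all actives have a fitted effect of over 55% in size.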 Also: potency is read from the fitted curve at half-maximal effect.
The target in assay [8] is Nuclear receptor subfamily 1 group I member 2 (Homo sapiens) (UniProt O75469). The assay is described as follows: CYP3A4 induction through human pregnane X receptor (PXR) by small molecules, qHTS assay (AID 1346984). Also: nearly all actives have a fitted effect of over 40% in size. Also: potency is read from the fitted curve at half-maximal effect. A digest of the protocol: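 DPX-2 cells (HepG2 co-transfected with PXR and CYP3A4 promoter-luciferase) treated with compounds 24 h at 37C; luciferin-IPA CYP3A4 substrate 3uM final added for 3 h, then One-Glo; luminescence read. qHTS format.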
% is scaled to controls: 0 for no effect and ±100 for the full control effect.

Sequence of Aryl hydrocarbon receptor (Homo sapiens) (P35869 whole entry, looked up): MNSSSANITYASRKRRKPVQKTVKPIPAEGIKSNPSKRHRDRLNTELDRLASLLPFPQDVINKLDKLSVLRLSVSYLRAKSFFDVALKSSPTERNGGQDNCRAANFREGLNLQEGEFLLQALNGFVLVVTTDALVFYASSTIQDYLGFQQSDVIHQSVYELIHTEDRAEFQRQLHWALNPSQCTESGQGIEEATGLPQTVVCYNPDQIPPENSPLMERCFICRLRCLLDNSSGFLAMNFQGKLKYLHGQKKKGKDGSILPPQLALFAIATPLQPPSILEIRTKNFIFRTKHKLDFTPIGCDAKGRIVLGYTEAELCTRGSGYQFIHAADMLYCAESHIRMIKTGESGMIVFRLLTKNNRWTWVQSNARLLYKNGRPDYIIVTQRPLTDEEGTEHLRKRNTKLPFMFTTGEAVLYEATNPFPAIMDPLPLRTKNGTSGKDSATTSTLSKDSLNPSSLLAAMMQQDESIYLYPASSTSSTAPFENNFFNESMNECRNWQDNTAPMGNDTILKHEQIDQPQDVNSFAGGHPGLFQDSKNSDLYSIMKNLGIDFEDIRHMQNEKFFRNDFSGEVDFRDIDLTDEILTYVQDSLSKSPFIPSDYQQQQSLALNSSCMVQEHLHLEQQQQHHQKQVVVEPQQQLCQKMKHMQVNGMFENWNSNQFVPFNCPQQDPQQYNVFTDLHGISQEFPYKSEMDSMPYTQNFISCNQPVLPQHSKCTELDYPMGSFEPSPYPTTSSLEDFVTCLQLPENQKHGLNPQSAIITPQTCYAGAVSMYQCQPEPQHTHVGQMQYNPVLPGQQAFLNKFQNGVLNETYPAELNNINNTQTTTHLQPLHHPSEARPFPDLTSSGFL
Sequence of Peroxisome proliferator-activated receptor gamma (Homo sapiens) (P37231 whole entry, looked up): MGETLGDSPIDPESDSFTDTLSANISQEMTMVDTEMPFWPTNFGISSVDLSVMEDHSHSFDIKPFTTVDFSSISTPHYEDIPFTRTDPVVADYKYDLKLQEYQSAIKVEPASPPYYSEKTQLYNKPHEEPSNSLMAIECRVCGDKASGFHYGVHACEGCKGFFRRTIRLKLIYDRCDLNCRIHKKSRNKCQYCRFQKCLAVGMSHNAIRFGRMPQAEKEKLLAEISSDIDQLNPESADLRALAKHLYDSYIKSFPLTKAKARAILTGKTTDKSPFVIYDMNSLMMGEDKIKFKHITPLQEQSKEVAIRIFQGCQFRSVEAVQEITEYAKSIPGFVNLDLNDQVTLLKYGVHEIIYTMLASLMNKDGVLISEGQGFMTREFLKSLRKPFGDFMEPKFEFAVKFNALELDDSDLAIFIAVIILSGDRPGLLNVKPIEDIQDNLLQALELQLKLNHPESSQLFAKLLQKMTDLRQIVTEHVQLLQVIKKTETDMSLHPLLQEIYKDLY
Sequence of Nuclear receptor subfamily 1 group I member 2 (Rattus norvegicus) (Q9R1A7 whole entry, looked up): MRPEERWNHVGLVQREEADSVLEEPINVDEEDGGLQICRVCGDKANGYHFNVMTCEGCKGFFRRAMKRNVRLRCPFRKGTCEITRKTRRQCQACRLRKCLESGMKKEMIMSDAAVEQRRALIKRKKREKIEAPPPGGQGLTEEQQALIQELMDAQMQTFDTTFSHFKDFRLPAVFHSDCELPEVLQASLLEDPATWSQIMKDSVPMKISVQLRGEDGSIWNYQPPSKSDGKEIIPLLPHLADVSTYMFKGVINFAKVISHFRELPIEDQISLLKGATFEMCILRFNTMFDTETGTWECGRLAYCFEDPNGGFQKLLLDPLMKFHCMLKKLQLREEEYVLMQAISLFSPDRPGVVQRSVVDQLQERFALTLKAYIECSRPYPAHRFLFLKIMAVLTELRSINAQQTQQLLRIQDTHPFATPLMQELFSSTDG

As for `COc1ccc2c(c1)N(C[C@H](C)CN(C)C)c1ccccc1S2`, the Potency entry in assay [1] and in assay [2] was “inactive” each time. Moreover, in assay [3], the Potency was 8.91 µM (active). Besides, the max activation in assay [4] is -5.19%.
For the compound `COc1cc([C@@H]2c3cc4c(cc3C(O[C@@H]3O[C@@H]5COC(c6cccs6)O[C@H]5[C@H](O)[C@H]3O)C3COC(=O)[C@@H]32)OCO4)cc(OC)c1O` (some centres not stated), the Potency entry in assay [1], in assay [5] and in assay [3] was “inactive” in each case. For the same compound, the values for the Potency in assay [4] and in assay [6] were 28.2 µM (active) and 10 µM (active), respectively.
Consider `O=C(NNCS(=O)(=O)O)c1ccncc1`, for which the Potency result in assay [7], in assay [5], in assay [2], in assay [3] and in assay [6] was “inactive” throughout. In assay [4], the max activation was -0.625%.
On to `CC[C@@]1(O)C[C@H](O[C@H]2C[C@H](N(C)C)[C@H](O[C@H]3C[C@H](O)[C@H](O[C@H]4CCC(=O)[C@H](C)O4)[C@H](C)O3)[C@H](C)O2)c2c(cc3c(c2O)C(=O)c2c(O)cccc2C3=O)[C@H]1C(=O)OC`, for which the Potency in assay [7] is 26.6 µM (active); in assay [5], 0.668 µM (active). Besides, the Potency result in assay [3] and in assay [6] was “inactive” each time. Also, the max activation in assay [4] is -18.5%.
As to `C=CC1=C(C)C2=CC3=NC(=C(CC(=O)[O-])C4=NC(=C(C)C4=C([O-])[O-])C=c4[n-]c(c(C)c4CC)=CC1=N2)C(CCC(=O)[O-])C3C.[Cu+2].[Na+].[Na+].[Na+]` (configuration not stated), the Potency in assay [7] and in assay [5] was 23.7 µM (active) each time. Moreover, the Potency entry in assay [3] and in assay [6] was “inactive” throughout. For the same compound, the max activation in assay [4] was -0.69%.
As for `CCOC(=O)C1=C[C@@H](OC(CC)CC)[C@H](NC(C)=O)[C@@H](N)C1`, the Potency entry in assay [7], in assay [1], in assay [5], in assay [2], in assay [3] and in assay [6] was “inactive” throughout. The max activation in assay [4] is -4.38%.
Turning to `CCCCCCOc1ccc(C(=N)N(CCCC)CCCC)c2ccccc12`, the Potency in assay [7] was 16.8 µM (active); in assay [5], 18.8 µM (active). In addition, the Potency entry in assay [1] and in assay [3] was “inactive” in each case. Also, in assay [4], the max activation was -20.9%.
Consider `C[C@]12CCC(=O)C=C1CC[C@@H]1[C@@H]2[C@@H](O)C[C@@]2(C)[C@H]1CC[C@]2(O)C(=O)COP(=O)(O)O`, for which the Potency entry in assay [7], in assay [2] and in assay [3] was “inactive” throughout. Besides, the max activation in assay [4] is 11.6%.
With `C=C1CC[C@H](O)CC1=C/C=C1\CCC[C@]2(C)[C@@H]([C@H](C)CC[C@@H](O)C(C)(C)O)CC[C@@H]12`, the Potency result in assay [7], in assay [5] and in assay [3] was “inactive” throughout. The max activation in assay [4] is 5.8%.
`O=C1O[C@H]2[C@H](O)[C@@H]1OC(O)[C@H]2O` (some centres not stated): the Potency entry in assay [7], in assay [1], in assay [5] and in assay [3] was “inactive” in each case.
As to `CCCCCCCCCCCCCCCCCC(=O)[O][Al]`, the Potency entry in assay [7], in assay [1], in assay [5] and in assay [3] was “inactive” in each case.
`CC#CCC(C)[C@H](O)/C=C/[C@@H]1[C@H]2c3cccc(CCCC(=O)O)c3O[C@H]2C[C@H]1O` (some centres not stated): the Potency result in assay [7], in assay [1], in assay [5] and in assay [3] was “inactive” each time.
Regarding `CC[C@H](C)CCCCC(=O)N[C@@H](CCN)C(=O)N[C@H](C(=O)N[C@@H](CCN)C(=O)N[C@H]1CCNC(=O)[C@H]([C@@H](C)O)NC(=O)[C@H](CCN)NC(=O)[C@H](CCN)NC(=O)[C@H](CC(C)C)NC(=O)[C@@H](CC(C)C)NC(=O)[C@H](CCN)NC1=O)[C@@H](C)O` (X2-[Dab]T[Dab][Dab][Dab][dL]L[Dab][Dab]T; lactam 4-C), the Potency result in assay [7], in assay [1], in assay [5] and in assay [3] was “inactive” each time.
Consider `Cc1cccc(C)c1Nc1ncccc1C(=O)O`, for which the Potency entry in assay [7], in assay [2], in assay [3] and in assay [8] was “inactive” in each case. In addition, the Potency in assay [1] was 29.8 µM (active).
On to `CC(C)CN(C[C@@H](O)[C@H](Cc1ccccc1)NC(=O)O[C@@H]1CCOC1)S(=O)(=O)c1ccc(N)cc1`, for which the Potency entry in assay [7], in assay [2] and in assay [3] was “inactive” throughout. Moreover, the Potency in assay [6] is 2.82 µM (active).
Consider `CC(=O)O[C@H]1C(=O)[C@@]2(C)[C@H]([C@H](OC(=O)c3ccccc3)[C@]3(O)C[C@H](OC(=O)[C@H](O)[C@@H](NC(=O)c4ccccc4)c4ccccc4)C(C)=C1C3(C)C)[C@]1(OC(C)=O)CO[C@@H]1C[C@@H]2O`, for which the Potency in assay [7] is 6.68 µM (active); in assay [8], 6.31 µM (active); in assay [6], 15.8 µM (active). Besides, the Potency entry in assay [1], in assay [2] and in assay [3] was “inactive” in each case.
`CC1(C)C(\C=C/C=C\C=C/C=C2/N(CCCCS(=O)(=O)O)c3ccc4ccccc4c3C2(C)C)=[N+](CCCCS(=O)(=O)[O-])c2ccc3ccccc3c21`: the Potency entry in assay [1], in assay [2], in assay [3], in assay [8] and in assay [6] was “inactive” each time.
As to `NC(=O)C[C@@H](N)C(=O)O`, the Potency entry in assay [7], in assay [1] and in assay [3] was “inactive” each time.
Take `CN[C@H]1CCc2cc(OC)c(OC)c(OC)c2-c2ccc(OC)c(=O)cc21`: the Potency result in assay [7], in assay [2], in assay [3] and in assay [8] was “inactive” each time. In addition, in assay [6], the Potency was 1 µM (active).
Turning to `Cc1ccccc1CNc1ncnc2c1ncn2[C@@H]1O[C@H](CO)[C@@H](O)[C@H]1O`, the Potency result in assay [7], in assay [1], in assay [5] and in assay [3] was “inactive” each time.
For `O=C(c1cc2ccccc2o1)N1CCN(Cc2ccccc2)CC1`, the Potency result in assay [7], in assay [5], in assay [2], in assay [3], in assay [8] and in assay [6] was “inactive” throughout.
For `CO[C@H]1C[C@H](O[C@H]2[C@H](C)O[C@@H](O[C@@H]3/C(C)=C/C[C@@H]4C[C@@H](C[C@]5(C=C[C@H](C)[C@@H](C6CCCCC6)O5)O4)OC(=O)[C@@H]4C=C(C)[C@@H](O)[C@H]5OC/C(=C\C=C\[C@@H]3C)[C@]54O)C[C@@H]2OC)O[C@@H](C)[C@@H]1O`, the Potency entry in assay [7], in assay [1], in assay [5] and in assay [3] was “inactive” each time.
Take `CCOc1ccc(C[C@H]2NC(=O)CCSSC[C@@H](C(=O)N3CCC[C@H]3C(=O)N[C@@H](CCCN)C(=O)NCC(N)=O)NC(=O)[C@H](CC(N)=O)NC(=O)[C@H]([C@@H](C)O)NC(=O)[C@H]([C@@H](C)CC)NC2=O)cc1` ([Mpa][dY](Et)ITNCP[Orn]G-NH2; disulfide 1-6): the Potency result in assay [7], in assay [1] and in assay [3] was “inactive” in each case.
`CCC(=O)NS(=O)(=O)c1ccc(-c2c(-c3ccccc3)noc2C)cc1`: the Potency result in assay [7], in assay [1] and in assay [3] was “inactive” each time.
On to `CC(=O)[C@@]1(O)CC[C@H]2[C@@H]3C=C(Cl)C4=CC(=O)[C@@H]5C[C@@H]5[C@]4(C)[C@H]3CC[C@@]21C`, for which the Potency result in assay [7], in assay [5], in assay [3], in assay [8] and in assay [6] was “inactive” throughout.
Regarding `COc1ccc(CCNC[C@H](O)c2ccc(O)cc2)cc1OC`, the Potency entry in assay [7], in assay [2], in assay [3] and in assay [6] was “inactive” each time.
As to `CC(C)CN(C[C@@H](O)[C@H](Cc1ccccc1)NC(=O)O[C@H]1CO[C@H]2OCC[C@H]21)S(=O)(=O)c1ccc(N)cc1`, the Potency entry in assay [7], in assay [1], in assay [5] and in assay [3] was “inactive” each time.
